LDHA inh: qHTS assay for inhibitors of human lactate dehydrogenase | L-lactate dehydrogenase A chain (Homo sapiens), P00338 | purified LDHA, NADH/diaphorase-resazurin fluorescence; stronger effect = lower value | activity change, % (values are at about 110 or 230 µM) | hit rate 0.15% among 480,000 | AID 1347041, 2019; in the data active means activity change below about -30%; inconclusive means mostly about -25% to -30%
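LDH5 2 nM; NADH 0.06 mM, pyruvate 0.2 mM; 200 mM Tris pH 7.4, EDTA, Tween-20; 5 min RT. Detection: diaphorase 0.133 mg/mL + resazurin 37 µM, fluorescence ex540/em590 at 0 and 20 min; normalized to enzyme-free and DMSO wells.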
GLP1R ag: qHTS of GLP-1 Receptor Agonists | Potency, µM (highest dose often 45.6 µM), usual class: activators | hit rate 0.007% among 380,000 | Glucagon-like peptide 1 receptor (Homo sapiens), P43220 | HEK293 GLP-1R CRE-luciferase, luminescence, 4-6 h; cells express a hypersensitive GLP-1R form
Target sequence (P43220 whole entry, looked up): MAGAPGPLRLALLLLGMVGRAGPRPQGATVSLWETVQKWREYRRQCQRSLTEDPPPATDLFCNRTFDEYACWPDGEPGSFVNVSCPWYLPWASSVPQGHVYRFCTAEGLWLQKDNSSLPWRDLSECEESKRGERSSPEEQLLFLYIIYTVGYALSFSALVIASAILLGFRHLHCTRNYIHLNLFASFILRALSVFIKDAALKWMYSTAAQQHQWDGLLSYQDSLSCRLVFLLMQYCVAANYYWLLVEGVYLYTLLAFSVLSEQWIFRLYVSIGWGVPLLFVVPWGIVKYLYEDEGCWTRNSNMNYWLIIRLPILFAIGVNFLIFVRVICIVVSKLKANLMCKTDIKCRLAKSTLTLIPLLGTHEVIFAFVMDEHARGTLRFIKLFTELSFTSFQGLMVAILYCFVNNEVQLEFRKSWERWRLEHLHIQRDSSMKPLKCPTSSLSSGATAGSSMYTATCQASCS
p53 reactivation: qHTS assay for re-activators of p53 using a Luc reporter; H1299 p53-A138V BP100-luciferase reporter, luminescence, 24 h; Potency, µM (titrated, usually from 92.2 µM), usual class: activators; hit rate 0.063% among 320,000; further: nearly all actives have a fitted effect of over 45% in size
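p53-null H1299 cells stably carrying temperature-sensitive p53-A138V and a BP100-luciferase reporter were pinned with compounds (4-point, 1:5 series) and held 24 hrs at 37 deg C. Luminescence was read 10 min after detection reagent.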
GLP1R cytotox: qHTS of GLP-1 Receptor Inverse Agonists: Cytotox Screen. Potency, µM (highest dose often 38.3 µM), hits mostly inhibitors. HEK293 cAMP-luciferase reporter cells, luminescence, 24 h. AID 624418, 2012. hit rate 0.13% among 410,000;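 further: loss of luciferase light is scored as toxicity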
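Here, cytotoxicity is scored as loss of luminescence. The MLSMR collection was tested on cells seeded in medium containing 10% Nu serum, with a 24 hr compound exposure preceded by 12 hours of culture.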
ClpP mod: qHTS Assay for Activators of ClpP. ATP-dependent Clp protease proteolytic subunit (Bacillus subtilis (strain 168)), P80244. purified B. subtilis ClpP, FRET peptide cleavage, 20 min. Potency, µM (doses to about 57.5 µM). hit rate 1.9% among 340,000; active means well fitted falling curve with a large enough effect; inconclusive means small, poorly fitted or top-dose-only effect; inactive means no such curve, though single readings can be large or run the other way; further: the source files actives as falling curves though it sought activators and does not explain the sign; nearly all actives have a fitted effect of over 65% in size
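Buffer: 100 mM Tris/HCl pH8, 100 mM KCl, 0.05% low protease BSA, 2.5% glycerol, 0.01% Tween-20. ClpP 10 microg/mL final; 20 min RT; delta FRET normalized to ADEP and DMSO controls.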
GLP-1R inv ag: qHTS of GLP-1 Receptor Inverse Agonists (Inhibition Mode). Glucagon-like peptide 1 receptor (Homo sapiens), P43220. HEK293 GLP-1R CRE-luciferase, luminescence, 24 h; GLP-1R form is constitutively active. Potency, µM (top dose mostly 38.3 µM), actives largely listed as inhibitors. hit rate 1.6% among 410,000. AID 624417, 2012; further: nearly all actives have a fitted effect of over 55% in size
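Constitutively active GLP-1R drives a cAMP-responsive luciferase in stably transfected HEK293 cells; test compounds are added after overnight (12 h) attachment and left 24 hr, and signal loss in luminescence marks inhibition.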
Of the large screens only hits and unclear results are named; the others gave an inactive call. Sampled rows, rich in hits. Any-hit rate of the full collection: about 2.9%. Unless noted, the call rests on the fitted dose curve; in most records, active means well fitted curve in the direction sought with a large enough effect; inconclusive means small, poorly fitted or top-dose-only effect, or another doubt; inactive means no such curve, though single readings can be large; an effect the other way counts as inactive or inconclusive.

Cc1ccc(C(=O)OCC(=O)c2ccccc2)cc1	p53 reactivation inconclusive, ClpP mod 14µM, GLP-1R inv ag inconclusive
CC[C@@H]1[C@H]2CCCC(=O)N3CC[C@@H](C[C@@H]1OC(=O)Nc1ccc4c(c1)OCO4)[C@@H]23	none (no result: LDHA inh, GLP1R ag, p53 reactivation, GLP1R cytotox, GLP-1R inv ag)
CCOC(=O)N1CCC(N(CCN(C)C)C(=S)Nc2cccc(SC)c2)CC1	GLP-1R inv ag 5.6µM (no result: ClpP mod)
COc1ccc(NC(=O)c2cc3n(n2)C(C(F)(F)F)CC(c2ccco2)N3)cc1 (centres undefined)	none
COc1ccc(C(CNC(=O)COc2ccc(Br)cc2F)N2CCCC2)cc1 (centres undefined)	GLP-1R inv ag 12.6µM
C=C1[C@H](C)CN(S(=O)(=O)C(C)(C)C)[C@H]1CCO	none (no result: p53 reactivation)
Cc1cccc(Nc2nc(N3CCCCC3)nc(N3CCCCC3)n2)c1	GLP-1R inv ag inconclusive
COc1ccc2oc(C(=O)OCC(=O)N(C)c3ccccc3)c(C)c2c1	GLP-1R inv ag inconclusive (no result: ClpP mod)
Cc1cc(C)c2c(N)c(C(=O)N/N=C/c3cccs3)sc2n1	p53 reactivation inconclusive (no result: ClpP mod)
CCc1nc(N)c(C#N)c(-c2ccco2)c1C	none
CCN(CC)C(=O)c1sc2c(c1C)c(=O)n(Cc1ccccc1)c(=O)n2Cc1ccccc1C	GLP-1R inv ag 11µM (no result: GLP1R ag, p53 reactivation)
O=C(NC1CCCCC1)C(c1cccnc1)N(C(=O)CCl)c1ccccc1Cl (centres undefined)	GLP-1R inv ag 1.58µM
COc1ccc(NS(=O)(=O)c2cccc(C(=O)NCC(c3ccc(OC)cc3)N3CCCC3)c2)cc1 (centres undefined)	ClpP mod 28.2µM, GLP-1R inv ag inconclusive
CCC1CCCCN1CCCNC(=O)CN1C(=O)COc2ccc(S(=O)(=O)N3CCC(C)CC3)cc21 (centres undefined)	GLP-1R inv ag inconclusive
CCc1ccc(-c2nc(CS(=O)CC(=O)NCCN3CCCCCC3)c(C)o2)cc1 (centres undefined)	GLP-1R inv ag 11µM
CCOC(=O)c1ccc(NC(=O)CC2COc3ccccc3O2)cc1 (centres undefined)	GLP-1R inv ag inconclusive
COCCN=c1scc(-c2ccccc2)n1/N=C/c1c[nH]c2ccccc12	GLP-1R inv ag 4µM
O=C(Nc1ccc(Cl)cc1)c1ccc(OCC2CCCO2)cc1 (centres undefined)	ClpP mod 14.1µM
NS(=O)(=O)c1cccc(NS(=O)(=O)c2ccc(/C=C/C(=O)OCC(=O)c3ccc(Br)cc3)cc2)c1	none (no result: ClpP mod)
COc1ccc(C2=CC(=O)C[C@H](c3ccc(Cl)cc3)C2)cc1	GLP-1R inv ag inconclusive
COc1cccc(N2CC(O)Cn3c2nc2c3c(=O)n(CCCc3ccccc3)c(=O)n2C)c1 (centres undefined)	GLP-1R inv ag inconclusive
CC(C)C(NC(=O)c1cc(=O)[nH]c2ccc(S(=O)(=O)N3CCOCC3)cc12)c1ccccc1 (centres undefined)	none (no result: GLP1R ag, p53 reactivation, GLP1R cytotox, ClpP mod, GLP-1R inv ag)
COc1cc(OC)c2cc(C(=O)NCC(=O)Nc3ccc4c(c3)OCCO4)n(C)c2c1	none (no result: GLP1R ag, p53 reactivation, GLP1R cytotox, ClpP mod, GLP-1R inv ag)
O=C(CCSCCc1ccccn1)Nc1ccc(Cl)cc1	none (no result: GLP1R ag, p53 reactivation)
Cc1ccc2c(c1)[nH]c1c(=O)n(CCCN3CCOCC3)cnc12	ClpP mod 28µM
O=C(Cn1ccc2c(Cl)cccc21)Nc1ccc2c(c1)OCO2	none (no result: GLP1R ag, p53 reactivation, GLP1R cytotox, ClpP mod, GLP-1R inv ag)
Cc1ccc(S(=O)(=O)N2CCC(C(=O)NCc3csc(-c4ccccc4)n3)CC2)cc1	none (no result: GLP1R ag, p53 reactivation, GLP1R cytotox, ClpP mod, GLP-1R inv ag)
CC(C)OC(=O)c1ccc(NCc2cc(O)ccc2O)cc1	GLP1R cytotox inconclusive, GLP-1R inv ag inconclusive (no result: p53 reactivation)
CCC1CN(C(=O)NCc2ccc(F)cc2)c2cc(Cl)ccc2O1 (centres undefined)	GLP-1R inv ag 10µM
COc1ccc(C2=Nn3c(nnc3-c3ccncc3)SC2)cc1	none
Nc1nc2ccccc2nc1N	ClpP mod 14µM
O=C(NC1CCCC1)C(c1ccccc1)N(C(=O)c1ccco1)C1CCCC1 (centres undefined)	GLP1R cytotox inconclusive, GLP-1R inv ag 13µM
CN(CC(=O)NCCc1ccc(F)cc1)Cc1ccc(Br)cc1	GLP-1R inv ag 10µM (no result: ClpP mod)
COc1cccc(-n2cnc3sc4c(c3c2=O)CCC4)c1	ClpP mod 32µM
